Compound activity as filed in PubChem.
In the library only some 18% were active in any assay of this set; here they are far more common.
TDP1 cell CPT = growth inhibition of DT40 Tdp1-/-;hTDP1 cells with camptothecin (screen for TDP1 inhibitors); chicken DT40 Tdp1-/-;hTDP1 cells + 20 nM CPT, ATP luminescence, 48 h; Potency, µM (top dose mostly 46.2 µM), most hits filed as inhibitors; actives 12% (n = 420,000); note: nearly all actives have a fitted effect of over 55% in size
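Chicken DT40 Tdp1-/- cells stably complemented with human TDP1 were seeded at 400 cells/well in medium containing 20 nM camptothecin, exposed to pin-transferred compounds, and grown at 37 °C for at least 48 hr. Viability was read as ATP luminescence.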
RORgamma inh = blocks mouse ROR gamma transcriptional activity; Potency, µM (highest dose often 53.6 µM), hits mostly inhibitors; Drosophila S2 Gal4-RORgamma UAS-luciferase reporter, 20 h; P51450; actives 5.4% (n = 310,000); AID 2551; note: nearly all actives have a fitted effect of over 60% in size
Target sequence (P51450 whole entry, looked up, the tested form may be a part): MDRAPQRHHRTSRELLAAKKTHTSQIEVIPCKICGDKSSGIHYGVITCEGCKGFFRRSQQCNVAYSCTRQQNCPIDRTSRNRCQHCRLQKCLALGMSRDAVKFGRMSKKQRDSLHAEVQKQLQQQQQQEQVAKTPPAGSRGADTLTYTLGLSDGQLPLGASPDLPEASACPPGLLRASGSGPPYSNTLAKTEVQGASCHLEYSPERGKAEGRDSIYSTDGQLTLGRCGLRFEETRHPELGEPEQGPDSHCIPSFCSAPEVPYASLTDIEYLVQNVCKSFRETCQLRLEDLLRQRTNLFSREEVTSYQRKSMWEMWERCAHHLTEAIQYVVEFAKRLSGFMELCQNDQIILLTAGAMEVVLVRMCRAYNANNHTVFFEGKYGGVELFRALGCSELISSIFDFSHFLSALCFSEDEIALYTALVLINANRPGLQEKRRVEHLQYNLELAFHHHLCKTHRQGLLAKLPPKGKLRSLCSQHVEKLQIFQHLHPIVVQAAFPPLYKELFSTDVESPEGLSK
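Using a luciferase readout, inhibitors were identified by reduced reporter activity in Drosophila cells coexpressing a copper-inducible Gal4–ROR gamma fusion and UAS-driven Photinus luciferase, incubated 20 hr after 700 uM copper sulfate.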
IL-1B inflam inh = inhibitors of inflammasome signaling (IL-1 beta secretion); THP-1 LPS/ATP IL-1B secretion, AlphaLISA, 16 h; stronger effect = lower value; actives 4.7% (n = 360,000); activity change, % at 57.5 µM; AID 743279; in the data active = activity change below about -50%; inconclusive = mostly about -30% to -49%
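THP-1 cells pretreated 1 hr with compounds (up to 57.5 uM final), then stimulated with LPS (250 ng/mL final) plus ATP (1.25 mM final); secreted IL-1B measured by AlphaLISA after 16 hr, decreased signal indicating inhibition.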
LDHA block = LDHA (human) enzyme inhibition | purified LDHA, NADH/diaphorase-resazurin fluorescence; stronger effect = lower value | activity change, % (values are at about 110 or 230 µM) | actives 0.15% (n = 480,000) | AID 1347041; in the data active = activity change below about -30%; inconclusive = mostly about -25% to -30%
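Human LDH5 (2 nM) was incubated with 0.06 mM NADH and 0.2 mM pyruvate for 5 min at room temperature in Tris pH 7.4. Remaining NADH was coupled through diaphorase/resazurin, and resorufin fluorescence was read at 0 and 20 min.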
DT40 TDP1 no CPT = qHTS for Inhibitors of human tyrosyl-DNA phosphodiesterase 1 (TDP1): qHTS in cells in absence of CPT | actives 15% (n = 420,000) | DT40 Tdp1-/- hTDP1 cells, no CPT, ATP luminescence, 48 h | Potency, µM (highest dose often 46.2 µM), actives largely listed as inhibitors; note: nearly all actives have a fitted effect of over 55% in size
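Readout: luminescence from CellTiter-Glo after 30 min in the dark at RT. Cells: DT40 Tdp1-/- with stable hTDP1, 400/well. Exposure: compounds alone, ≥48 hr, 37 °C.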
Gal4-VP16 FLuc = counter-screen for ROR gamma inhibitors: Gal4-VP16 reporter; Potency, µM (doses to about 53.6 µM), usual class: inhibitors; actives 3.5% (n = 310,000); Drosophila S2 Gal4-VP16 UAS-luciferase, luminescence, 20 h;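 note: Gal4-VP16 expression switched on by copper sulfate through the metallothionein promoter; nearly all actives have a fitted effect of over 50% in size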
Numbers stand for hits; 0 = inactive; ? = inconclusive; - = not tested or not shown; [ ] = remark or other dose. Unless noted, calls come from the whole dose curve; as a rule, active = well fitted curve in the direction sought with a large enough effect; inconclusive = small, poorly fitted or top-dose-only effect, or another doubt; inactive = no such curve, though single readings can be large; an effect the other way counts as inactive or inconclusive.

SMILES | TDP1 cell CPT | RORgamma inh | IL-1B inflam inh | LDHA block | DT40 TDP1 no CPT | Gal4-VP16 FLuc
COc1cccc(NC(=O)CCS(=O)(=O)c2cc3c(cc2Cl)NC(=O)CO3)c1 | 0 | 0 | 0 | 0 | 0 | 0
Fc1ccc(NC(=S)NC2CC3CCCC(C2)N3Cc2cccs2)cc1 (stereo unspecified) | 0 | 10µM | ? | 0 | 0 | ?
CCCc1nn2c(=O)cc(COC(=O)c3cc(OC)c(OC)c(OC)c3)nc2s1 | - | - | - | 0 | - | -
COc1ccccc1N1CCN(CC(O)COCCOc2ccc(Br)cc2)CC1 (stereo unspecified) | 16µM | ? | 0 | 0 | ? | 0
CC(C)n1c(SCC(=O)N2c3ccccc3Sc3ccccc32)nc2c1c(=O)n(C)c(=O)n2C | 20.6µM | 0 | 0 | 0 | 16.4µM | 0
CC(CCc1ccccc1)NC(=S)NC1CC2CCC1C2 (stereo unspecified) | - | - | - | 0 | - | -
COc1ccc(-c2sc3cc(OC)ccc3c2-c2ccc(OCCN3CCCCC3)cc2)cc1 | 4.61µM | - | ? | 0 | 5.8µM | -
CCOCCCNC(=O)N[C@H](C(=O)O)C(C)CC (stereo partly specified) | - | - | - | 0 | - | -
Cc1ccc2c(COC(=O)COc3ccccc3)cc(=O)oc2c1C | - | - | - | 0 | - | -
CC(C)Sc1ccccc1C(=O)NCCC1=CCCCC1 | - | - | - | 0 | - | -
CCCOc1c(Br)cc(C(N)=O)cc1OCC | 23.1µM | 0 | 0 | 0 | ? | 0
CCc1ccc(/C=C2\SC(=S)N(CCCC(=O)Nc3ccc(C(=O)O)cc3)C2=O)cc1 | 0 | 4µM | 0 | 0 | 0 | ?
O=C(NNS(=O)(=O)c1ccccc1[N+](=O)[O-])c1ccc(F)cc1 | ? | 0 | 0 | 0 | 16.4µM | 0
COC(=O)CC(N)c1cccc(C)c1C (stereo unspecified) | - | - | - | 0 | - | -
O=C(/C=C/c1ccccn1)c1cc(Cl)cc(Cl)c1O | ? | 0 | -80 | 0 | ? | 0
c1ccc(-c2cc3nc(NCC4CC4)nc(NCC4CCCCC4)c3s2)cc1 | 4.6µM | - | -109 | 0 | 2.9µM | -
COc1cc(C(=O)OCC(=O)N2c3ccccc3NC(=O)C2(C)C)ccc1OCC(C)C | ? | - | -81.0 | 0 | ? | -
O=C(NNC(=O)c1ccccc1F)c1ccc(-c2ccccc2Cl)o1 | 0 | - | -52.4 | 0 | ? | -
CCN1CCc2nc3sc(C(=O)c4ccccc4)c(N)c3cc2C1 | 2.59µM | - | - | 0 | 3.66µM | -
COc1cc(C(=O)NCC(c2ccc(F)cc2)N2CCOCC2)ccc1OCc1ccccc1Cl (stereo unspecified) | ? | - | -60 | 0 | ? | -
CC(C)(C)NC(=O)COC(=O)c1n[nH]c(=O)c2ccccc12 | - | - | - | 0 | - | -
C/C(=N/Nc1ccc(S(=O)(=O)Nc2ccc(C)cc2C)cc1[N+](=O)[O-])c1ccc(Cl)s1 | - | - | - | 0 | - | -
CC(C)NNC(=O)c1ccccc1 | - | - | - | 0 | - | -
Cc1cccc(C)c1NC(=O)NC1CC2CCC(C1)N2Cc1cccs1 (stereo unspecified) | 0 | 0 | 0 | 0 | 0 | 0
CCCCCCCc1ccc(-c2ccc(O)c(F)c2)nc1 | - | - | - | 0 | - | -
SMILES | TDP1 cell CPT | RORgamma inh | IL-1B inflam inh | LDHA block | DT40 TDP1 no CPT | Gal4-VP16 FLuc
CC1=C(C(=O)N(C)C)CC(CC(=O)NC2CC2)C(=O)N1Cc1ccc(C(C)(C)C)cc1 (stereo unspecified) | 0 | - | 0 | 0 | ? | -
COc1ccc(CCNC(=O)c2cc(-c3cc(C)cc(C)c3O)n[nH]2)cc1OC | ? | 0 | 0 | 0 | ? | 0
CC(=O)OCC(=O)[C@@]12OC3(CCCC3)OC1CC1C3CCC4=CC(=O)C=C[C@@]4(C)[C@]3(F)C(O)C[C@]12C (stereo partly specified) | - | 3.5µM | - | - | - | 0
O=C(NCC1CCCO1)Nc1ccc(Cl)cc1 (stereo unspecified) | ? | 0 | 0 | 0 | ? | 0
O=C(NC1CCCC1)c1cnn2c(C(F)(F)F)cc(-c3ccc4c(c3)OCO4)nc12 | 7.3µM | 0 | 0 | 0 | 16µM | 0
COc1ccccc1OCC(=O)Nc1cc(-c2ccc(Cl)cc2)no1 | - | - | - | 0 | - | -
CCCOC(=O)c1c(NC(=O)C(C)Sc2nc(-c3ccccc3)cc(C(F)(F)F)n2)sc(C(=O)N(C)C)c1C (stereo unspecified) | ? | - | - | 0 | 15µM | -
CCC(=O)Oc1ccc2c(=O)c(Oc3ccccc3Br)c(C)oc2c1 | - | - | - | 0 | - | -
CN(C)c1ccc(NC(=O)CSc2nc(C3CC3)nc3ccccc23)cc1 | ? | 0 | 0 | 0 | 18.4µM | 0
O=[N+]([O-])c1cccc(-c2n[nH]c(=S)n2Cc2ccccc2)c1 | 0 | 7.1µM | 0 | 0 | ? | ?
O=C(Nc1nonc1-c1ccc2c(c1)CCCC2)c1cc(=O)c2ccccc2o1 | - | - | - | 0 | - | -
O=C(O)c1ccc(-n2nc(-c3ccccc3O)nc2-c2ccccc2O)cc1 | ? | - | - | - | 21µM | -
COc1ccc(NC(=O)Nc2cccc3c2O[C@H](CN(C)S(=O)(=O)c2ccc(OC)cc2)[C@@H](C)CN([C@H](C)CO)C3=O)cc1 | ? | - | 0 | 0 | ? | -
CCC(C)(C)C1CCC2(CC1)NC(=O)N(CC(=O)N(C)Cc1ccc(OC(F)F)cc1)C2=O (stereo unspecified) | 0 | - | 0 | 0 | 7.3µM | -
CCOc1ccc(NC(=O)CSc2nc3c(c(=O)n2C)SC(C)C3)cc1 (stereo unspecified) | 16.4µM | ? | 0 | 0 | ? | 0
CC(C)C[C@H]1CN([C@@H](Cc2ccc(O)cc2)CN2CCC[C@H]2CN2C(=O)C(=O)NC[C@@H]2Cc2ccccc2)C(=O)C(=O)N1CC1CCCCCC1 | ? | - | -82 | 0 | ? | -
CCCN(Cc1cc2cccc(C)c2[nH]c1=O)C(=O)c1cccc(OC)c1 | ? | - | 0 | 0 | 16.4µM | -
Cn1c2ccc(Br)cc2c2nnc(SCC(=O)O)nc21 | 0 | 0 | 0 | 0 | 0 | 0
CCCCNc1nc2ccccc2nc1NS(=O)(=O)c1cc(Cl)ccc1Cl | - | - | - | 0 | - | -
COc1ccc(-c2cc(C(=O)Nc3cc(OC)c(OC)c(OC)c3)[nH]n2)c(C)c1 | 23µM | - | 0 | 0 | 12µM | -
CCCN1CCN(CCCNC(=S)Nc2ccc3nc(N4CCN(CC)CC4)cc(C)c3c2)CC1 | ? | 0 | 0 | 0 | ? | 0
COCCNC(=O)/C(C#N)=C/c1c(N2CCN(C)CC2)nc2c(C)cccn2c1=O | 0 | 0 | 0 | 0 | 0 | 0
Cn1cccc1C(=O)N1CCC2(CC1)CCN(c1cccc(-c3ccccc3)c1)CC2 | 16.4µM | 0 | - | - | ? | 0
COc1cc(/C=C/c2ccc3cccc(O)c3n2)cc(Br)c1OC | 11.6µM | 1.26µM | ? | 0 | 18.4µM | 5.01µM
O=Nc1c(-c2ccccc2)cc2ccccn12 | ? | 0 | 0 | 0 | 0 | ?
